# From PubChem BioAssay
# In the library only some 28% were active in any assay of this set; here they are far more common.
# CYP2C19 activ: increases human CYP2C19 enzyme activity; P33261; recombinant CYP2C19, luciferin-H EGE luminescence; hits give high values; 0 = fully inhibited enzyme, 1 = untreated enzyme; activation factor at 5 µM; 96,000 tested, under 10 active;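 active = activation factor of at least 2 at 5 µM in the primary screen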;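 also: 0 = wells with 2.5 mM tranylcypromine and 1 = vehicle-only wells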
# D1 allo mod: allosteric modulators of human D1 dopamine receptor; 5.9% of 58,000 active; P21728; HEK293 D1, CRE-luciferase, dopamine EC30 potentiation; actives deviate in either direction; B-score at 10 µM;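 active = luminescence count or its row- and column-corrected plate score outside the 99.7% band of the plate's sample wells, on either side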
# CYP2C9 inh: blocks human cytochrome P450 2C9 | P11712 | CYP2C9 Supersomes, luciferin-H conversion, luminescence | inhibition, % at 5 µM | 20% of 96,000 active | AID 777;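 active = blocking of liver enzyme CYP2C9 beyond about 50% at 5 µM, limit read from the data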
# Target sequence (P11712 whole entry, looked up): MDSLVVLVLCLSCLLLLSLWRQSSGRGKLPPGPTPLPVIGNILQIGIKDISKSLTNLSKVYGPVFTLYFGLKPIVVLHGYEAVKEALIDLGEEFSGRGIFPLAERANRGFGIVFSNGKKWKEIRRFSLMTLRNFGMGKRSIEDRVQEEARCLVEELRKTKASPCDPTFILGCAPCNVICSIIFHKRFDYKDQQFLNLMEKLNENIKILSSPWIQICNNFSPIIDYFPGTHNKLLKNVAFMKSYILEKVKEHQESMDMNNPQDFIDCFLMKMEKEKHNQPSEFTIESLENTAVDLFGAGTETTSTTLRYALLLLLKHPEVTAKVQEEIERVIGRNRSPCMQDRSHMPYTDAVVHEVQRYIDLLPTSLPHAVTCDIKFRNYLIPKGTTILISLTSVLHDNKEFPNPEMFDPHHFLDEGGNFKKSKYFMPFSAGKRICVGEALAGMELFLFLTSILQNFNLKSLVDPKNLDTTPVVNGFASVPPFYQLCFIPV
# CYP2C19 inh: human CYP2C19 inhibition; 21% of 96,000 active; P33261; inhibition, % at 5 µM; CYP2C19 Supersomes, luciferin-H EGE luminescence, 30 min;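 active = CYP2C19 inhibition above a set limit at 5 µM in the primary screen, cut at about 50% in these data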;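 also: plate controls were negative control wells for no effect and 2.5 mM tranylcypromine positive control for full effect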
# CYP2C9 activ: CYP2C9 (human) activation | recombinant CYP2C9, luciferin-H conversion, luminescence; hits give high values; factor 1 = untreated enzyme, 0 = blocked | P11712 | activation factor at 5 µM | AID 1024 | 1.4% of 96,000 active;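 active = activation factor of 2 or more for CYP2C9 at a 5 µM dose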;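 also: 0 = sulfaphenazole-blocked wells and 1 = vehicle-only wells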
# hDAT+cocaine: modulates human dopamine transporter uptake under cocaine; LLC-PK1 hDAT cells, [14C]-dopamine uptake with cocaine IC80; actives deviate in either direction; B-score at 10 µM; 1.3% of 110,000 active;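 active = Z score or B-score, a plate-position-corrected score, falls beyond the plate's 99.7% confidence bounds, in either direction; inactive = both scores lie inside the 99.7% bounds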;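 also: scored against the spread of the other compound wells on the same plate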
# An asterisk follows results filed as active; . = no result shown.
SMILES,CYP2C19 activ,D1 allo mod,CYP2C9 inh,CYP2C19 inh,CYP2C9 activ,hDAT+cocaine
CC(C)(C)n1ncc2c(=O)n(CC(=O)Nc3ccc4c(c3)OCCO4)cnc21,1.1,-0.391,14.6,-6.6,0.9,-0.387
N=C1C(c2nc3ccccc3[nH]2)=C(O)CN1c1ccc(CC(=O)O)cc1,1,.,-6.5,-1.8,1.1,-0.834
Cc1cc(C)c2nc(N3CCCC(C(=O)NCCN4CCOCC4)C3)sc2c1 (stereo unspecified),0.9,-0.918,10.0,14.8,0.9,-0.538
CC(Oc1ccc(Cl)cc1Cl)C(=O)Nn1cnnc1 (stereo unspecified),.,.,.,.,.,-1.04
CCOC(=O)N1CCC(NS(=O)(=O)c2cc(Br)cnc2N)CC1,0.6,0.313,78.7*,36.0,0.2,0.0804
CCCc1cc(=O)[nH]c(SCc2ccccc2Cl)n1,0.5,.,72.2*,50.0*,0.3,-1.67
CCOC(=O)c1c(NC(=O)CSc2nnc(-c3c[nH]c4ccccc34)n2C)sc2c1CCCC2,.,.,.,.,.,0.3
Cc1cccc(NC(=S)NN(Cc2ccccc2)c2ccccc2)c1C,0.8,.,29.0,16.2,0.7,0.481
COC(=O)c1c(NC(=O)C2CC(=O)NN2Cc2ccccc2)sc(C)c1C (stereo unspecified),0.1,.,82.3*,85.5*,0.2,2.33
C/C(=N\N=C(/N)SC1CC(=O)N(c2cccc(Cl)c2)C1=O)c1cccs1 (stereo unspecified),1,.,60.7*,-4.7,0.4,.
COC(=O)C1=C(C(=O)OC)SC(=C2C(=S)C(C)(C)N(C(=O)CC(C)C)c3ccccc32)S1,0.3,.,29.0,69.8*,0.7,0.487
O=C1C=C(NCc2ccc(Cl)c(Cl)c2)C2(CCCCC2)O1,0.2,.,37.7,77.4*,0.6,-0.237
COc1ccc(OCCOCCN2CCc3ccccc3C2)cc1,0.4,.,6.8,59.2*,0.9,-0.37
O=C(CS(=O)CC(=O)N(CC(=O)NC1CCCC1)c1ccc2c(c1)OCCO2)Nc1ccc(F)cc1 (stereo unspecified),0.9,.,2.7,10.6,1,1.39
CS(=O)(=O)N1CCc2ccccc2C1,.,.,.,.,.,1.41
COC(=O)C1=C(C)N(Cc2ccco2)C(=O)C1,0.7,.,-2.9,27.1,1,0.381
O=C(CCC(=O)N1CCN(C2CCCCC2)CC1)Nc1nnc(C(F)(F)F)s1,0.9,.,38.0,8.0,0.6,-0.41
O=C(c1ccc(F)cc1)C1CCN(C(=O)c2ccncc2)CC1,0,-0.6,96.6*,97.6*,0,-0.0102
CCc1cc(OCCCSc2nc(C)cc(=O)[nH]2)ccc1Cl,0.3,.,9.0,69.6*,0.9,0.419
CC(/C=C/c1ccc2c(c1)OCO2)=N/NC(=O)CNc1ccc(C)cc1,.,.,.,.,.,-0.546
Cc1ccc2cccc(SCC(=O)NCc3ccco3)c2n1,0.2,1.18,-50.9,81.8*,1.5,-1.15
COc1ccc(-c2nc(C#N)c(NCc3ccc(C)cc3)o2)cc1OC,0.9,2.31,52.7*,14.8,0.5,-0.00816
CCCNC(=O)Cn1cnc2sc(C(=O)N3CCN(CCC)CC3)c(C)c2c1=O,1,0.0896,6.5,0.5,0.9,0.0141
Cc1nc2ccc(NS(=O)(=O)c3c(C)c(C)cc(C)c3C)cc2s1,0.7,.,74.0*,35.0,0.3,-0.63
CCOC(=O)c1cccc(-n2c(C)nc3ccccc3c2=O)c1,0.9,-0.0369,8.4,13.4,0.9,1.51
SMILES,CYP2C19 activ,D1 allo mod,CYP2C9 inh,CYP2C19 inh,CYP2C9 activ,hDAT+cocaine
Cc1nn(-c2ccccc2)c(Cl)c1C(=O)OC(C)C(=O)Nc1ccc2c(c1)OCO2 (stereo unspecified),0.1,.,79.4*,85.2*,0.2,-0.451
O=C1c2ccccc2C(O)(Cc2ccccc2)N1c1ccc2c(c1)OCO2 (stereo unspecified),0.1,-0.0626,89.8*,87.0*,0.1,0.951
Cc1cc(C)c(S(=O)(=O)Nc2ccc(O)cc2)c(C)c1,0.3,0.0954,8.6,71.2*,0.9,-0.144
C=CCN(c1ccc(C(=O)N2CCN(c3ccc(F)cc3)CC2)cc1)S(C)(=O)=O,0.6,-1.1,55.2*,44.2,0.4,0.0806
O=C(CCCC(=O)N1CCN(c2ccccc2F)CC1)N1CCN(c2ccccc2F)CC1,0.9,-0.377,16.2,7.7,0.8,0.242
Cc1ccccc1CN1C(=O)C(O)(CC(=O)c2ccncc2)c2ccccc21 (stereo unspecified),0.1,-0.228,40.6,90.5*,0.6,-0.0721
O=C(NCCN1C(=O)C2C3C=CC(C3)C2C1=O)Nc1cccnc1 (stereo unspecified),0.6,0.32,4.2,40.1,1,-0.957
Cn1c(=O)c2c(nc(Br)n2Cc2c(F)cccc2Cl)n(C)c1=O,0.8,-0.872,3.2,19.9,1,.
CC(=O)OC(C(=O)NCc1ccc(F)cc1)c1ccccn1 (stereo unspecified),1.1,.,-16.9,-7.5,1.2,-0.393
O=C(Nc1ccc(Oc2ccccc2)cc1)C1CCCO1 (stereo unspecified),0.4,-0.204,15.1,58.4*,0.8,0.236
O=S(=O)(N/N=C\c1ccc2c(c1)OCO2)c1ccc(Cl)cc1,0.6,.,86.0*,36.3,0.1,-0.469
O=C(NC(=O)N1CCN(c2ccc(F)cc2)CC1)c1ccccc1,0.6,.,18.5,42.7,0.8,0.0246
COc1ccc(-c2nc(C#N)c(NC(C)C)o2)cc1,0.1,0.191,-1.2,85.9*,1,0.0022
C#CCOC(=O)CCC(=O)Nc1cc(OC)nc(OC)n1,1,-0.576,2.6,-2.6,1,0.503
COC(=O)Nc1snnc1C,0.9,.,15.7,8.6,0.8,-0.819
COc1ccccc1NC(=O)CNC(=O)c1ccc(F)cc1,0.8,0.314,1.0,20.1,1,0.33
Oc1ccc2ccccc2c1C1Nc2cccc3cccc(c23)N1,0.8,.,72.0*,24.8,0.3,-0.265
O=C(Nc1ccccc1Sc1ccccc1)c1ccccc1F,.,.,.,.,.,-1.26
O=C(Nc1ccc(-c2nc3cc(Cl)ccc3o2)cc1)C1CCCO1 (stereo unspecified),.,.,.,.,.,0.807
CCCCCC(=O)N1CC2(CC)CN(C(=O)CCCCC)CC(CC)(C1)C2=O,.,-0.128,.,.,.,.
Cc1ccc(C)c(N(CC(=O)NC2CCCC2)C(=O)c2oc(C(C)(C)C)cc2C)c1,0.7,.,26.0,26.2,0.7,1.24
O=C(c1cnc2n(c1=O)CCS2)N1CCN(c2ccccc2Cl)CC1,.,.,.,.,.,0.447
COc1ccc(-c2nc(CCNS(=O)(=O)c3ccc4c(c3)OCCO4)cs2)cc1,0,.,79.5*,98.4*,0.2,0.785
C(=N\N1CCN(Cc2ccccc2)CC1)/c1cccs1,0.4,.,12.8,60.0*,0.9,-0.652
O=C(CCc1c[nH]c2ccccc12)NCC1CCCO1 (stereo unspecified),0.1,-0.663,-205.8,88.9*,3.1*,-0.258
Cc1ccc(CNS(=O)(=O)/C=C/c2ccc3c(c2)OCO3)cc1,0,.,19.3,99.0*,0.8,0.414
